Structures are written as SMILES. The whole screen tested about 16,000 compounds, of which about 4,000 (25%) were called active. Roughly 26% stayed inconclusive and do not appear here. These entries were drawn from the full list. A number with no mark means an inactive call. The call rests on the fitted dose curve; in most records, active means well fitted curve in the direction sought with a large enough effect; inconclusive means small, poorly fitted or top-dose-only effect, or effect the other way; inactive means no such curve, though single readings can be large or run the other way. Square brackets hold non-standard residues; d marks the D form. Peptide text beside a SMILES is read from it. * marks the point of attachment. ξ: configuration not given here. Cbz = O=C(OCc1ccccc1)*; ξA = CC(N)C(=O)O
On the % scale 0 is the no-effect control and ±100 the full control effect.

This assay deals with Cytochrome P450 2C9 (Homo sapiens) (UniProt P11712). Briefly: Cytochrome panel assay with activity outcomes. The conditions noted are these: recombinant CYP, pro-luciferin dealkylation, luminescence, p450-cyp2c9; series mostly up to 57.1 µM; activity, negative = inhibition: at the top concentration.
Sequence of Cytochrome P450 2C9 (Homo sapiens) (P11712 whole entry, looked up): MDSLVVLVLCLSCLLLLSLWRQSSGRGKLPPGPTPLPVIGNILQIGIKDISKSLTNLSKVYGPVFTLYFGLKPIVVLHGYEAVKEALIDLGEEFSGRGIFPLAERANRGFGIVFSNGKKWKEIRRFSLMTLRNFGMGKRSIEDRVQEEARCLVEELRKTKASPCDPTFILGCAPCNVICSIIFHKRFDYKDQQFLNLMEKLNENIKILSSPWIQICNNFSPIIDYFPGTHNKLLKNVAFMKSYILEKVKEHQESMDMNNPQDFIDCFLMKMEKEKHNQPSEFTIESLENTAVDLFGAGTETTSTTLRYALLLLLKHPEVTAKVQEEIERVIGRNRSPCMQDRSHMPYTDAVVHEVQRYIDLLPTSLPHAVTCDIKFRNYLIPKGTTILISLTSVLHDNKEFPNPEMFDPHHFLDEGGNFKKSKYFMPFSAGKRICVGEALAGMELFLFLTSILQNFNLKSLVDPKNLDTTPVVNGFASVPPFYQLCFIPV
As a reminder, the AC50 is the concentration at which the activity in the assay is half-maximal. Consider `Cc1ccccc1C(=O)Oc1ccc(Br)cc1C(=S)N1CCCC1`, for which the AC50 was 11.2 µM (active).

In the case of `CCOC(=O)Nc1ccc(C(=O)Oc2ccccc2)c(O)c1`, the AC50 is 17.8 µM (active).

Consider `CO[C@@H]1COC(=O)C/C=C\[C@@H](C)[C@H](OC)COC(=O)[C@H](COCc2ccccc2)NC(=O)C/C=C\[C@H]1C`, for which the activity, negative = inhibition is 3.17% [at 11.4 µM].

Take `C[C@@H](N)[C@@H](C)Cc1ccccc1`: the activity, negative = inhibition is -11% [at 11.4 µM].

Take `CCNc1ncc2nc(C)c(=O)n(C[C@H]3CCCO3)c2n1`: the “activity, negative = inhibition” value is 12.2%.

Turning to `COc1cccc(Nc2ncc3nc(CCc4ccccc4)c(=O)n(Cc4cccs4)c3n2)c1`, the “activity, negative = inhibition” value was 11%.

On to `CC1=C(C(=O)OCc2ccccc2)C(c2ccc([N+](=O)[O-])cc2)NC(=O)N1CCCCCC(=O)O` (stereo not drawn), for which the AC50 was 15.8 µM (active).

Regarding `CO[C@H]1COC(=O)[C@H](C)NC(=O)C/C=C\[C@@H](C)[C@@H](NS(=O)(=O)c2ccc(C)cc2)COC(=O)C/C=C\[C@@H]1C`, the activity, negative = inhibition was -2.5% [at 11.4 µM].

Turning to `CCOC(=O)c1ccccc1OCc1cc(/C=N/n2cnnc2)ccc1OC`, the AC50 is 2.24 µM (active).

With `CCNc1ncc2nc(-c3cc(F)cc(F)c3)c(=O)n(C[C@H]3CCCO3)c2n1`, the “activity, negative = inhibition” value was 5.57%.

In the case of `O=C(Cc1csc(Nc2nc(=S)[nH]c3ccccc23)n1)NCc1cccc(Cl)c1`, the AC50 was 0.0631 µM (active).

Regarding `O=C(NC1(C(F)(F)F)C(=O)Nc2c1c(=O)[nH]c(=O)n2-c1ccc(F)cc1)c1cccnc1` (stereo not drawn), the “activity, negative = inhibition” value was -9.59%.

As for `Cc1c(Cl)c(S(N)(=O)=O)cc(S(N)(=O)=O)c1NC(=O)c1ccc(Cl)cc1`, the activity, negative = inhibition was -6.54% [at 11.4 µM].

For `O=C1CC(c2ccccc2)Cc2nc(N3CCc4ccccc4C3)ncc21` (stereo not drawn), the AC50 was 4.47 µM (active).

For `O=C(NCCCN1CCOCC1)c1cc2c(s1)CSC2`, the “activity, negative = inhibition” value was -20.3%.

In the case of `Nc1nc(SCc2ccccc2[N+](=O)[O-])c2[nH]cnc2n1`, the activity, negative = inhibition was -28.6% [at 11.4 µM].

Consider `COC(=O)CNC(=O)C(C)NC(=O)CNC(=O)OCc1ccccc1` (stereo not drawn) (Cbz-Gly-[ξA]-Gly-OMe), for which the “activity, negative = inhibition” value was -11.6%.

`CC(=O)OC[C@@H]1O[C@@H](O/N=C2/C[C@@H](O)[C@@H](O)[C@@H]3[C@H]4C(=O)N(c5ccc(F)cc5F)C(=O)[C@@H]4CC[C@H]23)[C@H](OC(C)=O)[C@H](OC(C)=O)[C@@H]1OC(C)=O`: the activity, negative = inhibition is 29.1% [at 11.4 µM].

Take `Cc1noc(C)c1C(=O)N1CCC2(CCCN(C(c3ccccc3)c3ccccc3)C2)CC1`: the “activity, negative = inhibition” value was -21.2%.

As for `CC(C)CC1CC(=O)OC1(C)C(=O)CSc1nc2ccccc2s1` (stereo not drawn), the AC50 is 28.2 µM (active).

As for `C#C[C@@]1(OC(C)=O)CC[C@@H]2[C@@H]3CCC4=C[C@@H](OC(C)=O)CC[C@H]4[C@H]3CC[C@]21C`, the AC50 was 15.8 µM (active).

Regarding `COc1cccc(-c2cc3nc(-c4ccccc4)cc(N4CCC5(CC4)OCCO5)n3n2)c1`, the AC50 was 2.82 µM (active).

`C=CC[C@@H](C(=O)O)c1ccccc1`: the “activity, negative = inhibition” value is -1.11% [at 11.4 µM].

For the compound `Cc1ccc(NC(=O)CN2CCC(NC(=O)Cc3ccccc3)CC2)cc1C`, the AC50 was 15.8 µM (active).

In the case of `O=c1ccc(Oc2nc(N3CCOCC3)nc(N3CCOCC3)n2)n[nH]1`, the “activity, negative = inhibition” value is -26.1%.

Consider `CCOc1ccc(NC(=O)c2ccc(Br)o2)c([N+](=O)[O-])c1`, for which the “activity, negative = inhibition” value is -22.4%.

Turning to `CCN1CCN(CCCNC(=O)C(NC(=O)C2CCC(C)CC2)C(C)C)CC1` (stereo not drawn), the “activity, negative = inhibition” value was -8.03%.

As for `COc1c2occc2c(OC)c2c(=O)cc(C)oc12`, the activity, negative = inhibition was -22.4% [at 25.6 µM].

The values above are taken from PubChem BioAssay AID1851 (National Center for Advancing Translational Sciences (NCATS), 2009).
